# Measurements: PubChem BioAssay (NCATS)
# Where “and” joins values, the source holds several entries; their conditions need not be identical. Equal entries are not always repeated. Inconclusive results are not listed. Unmarked numbers belong to inactive results. Calls of active or inactive are those of the source. Calls come from the whole dose curve; as a rule, active = well fitted inhibition curve with a large enough effect; inconclusive = small, poorly fitted or top-dose-only effect; inactive = flat fitted curve, though single readings scatter. Where a SMILES comes first, the peptide text is derived from it.
# Test system: KB-3-1
# Test: Cytotoxic Profiling of Annotated Libraries Using Quantitative High-Throughput Screening (AID 1296008); note: nearly all actives have a fitted effect of over 60% in size
# Conditions: Five cell lines viability, CellTiter-Glo ATP luminescence, 48-72 h; max response: hits give low values
# Excerpt: Cell-based phenotypic screening is a commonly used approach to discover biological pathways, novel drug targets, chemical probes and high-quality hit-to-lead molecules. Many hits identified from high-throughput screening campaign are ruled out through a series of follow-up potency, selectivity/specificity, and cytotoxicity assays. Prioritization of molecules with little or no cytotoxicity for a more in-depth downstream evaluation influence the future direction of projects, so cytotoxicity profiling of the screening libraries at early stage is essential for increasing the likelihood of candidate success. […] For the annotated library, we also examined the primary targets and mechanistic pathways regularly associated with cell death. To our knowledge, this is the first study to use high-throughput screening to profile large libraries for cytotoxicity assessment in both normal and cancer cell lines. In summary, the results generated here constitutes a valuable resource for the scientific community and provides insight on identifying cytotoxic compounds with particular mechanisms of action, and prioritizing compounds with suitable cytotoxicity profile for further evaluation.
# A pintool (Kalypsys) was used to transfer 23 nL of compound solution to the 1536-well assay plates. After 48 or 72 hr incubation at 37 degree Celsius, 5% CO2 and 95% humidity, 2.5 uL of CellTiter-Glo (Promega) was dispensed into each well using a dispenser (Aspect Automation, St. Paul, MN) with solenoid valves (Lee Valves, Westbrook CT). Plates were left at room temperature for 10 min before imaging the ATP-coupled luminescence using a ViewLux microplate imager (PerkinElmer, Waltham, MA).
# % is set by controls: 0 for no effect and ±100 for the full control effect; potency is the fitted concentration of half-maximal effect.
SMILES,max response,outcome,Potency
Cc1c(-c2ccnn2C)cc(C(=O)NCc2ccc(S(C)(=O)=O)cn2)c(=O)n1-c1cccc(C(F)(F)F)c1,2.1% and 7.91%,inactive,
C=C1CCC2[C@@](C)(C=O)CCC[C@]2(C)[C@H]1CC/C(C)=C/CO (stereo not given in full),7.89%,,
CC(=O)OC[C@@]12[C@H](O)C[C@]3(C)C(=CCC4[C@@]5(C)CC[C@H](O[C@@H]6O[C@H](C(=O)O)[C@@H](O[C@@H]7O[C@H](CO)[C@@H](O)[C@H](O)[C@H]7O)[C@H](O)[C@H]6O[C@@H]6O[C@H](CO)[C@@H](O)[C@H](O)[C@H]6O)[C@](C)(CO)C5CC[C@]43C)[C@@H]1CC(C)(C)[C@@H](OC(C)=O)[C@@H]2O (stereo not given in full),6.14%,,
CC(=O)c1c(O)cc2cccc3c2c1CC(C)(O)O3 (stereo not given),4.55%,,
CC1NC(=O)CNC(=O)C(C(C)C)NC(=O)C2CCCN2C(=O)C(C(C)C)NC(=O)C(Cc2c[nH]c3ccccc23)NC1=O (stereo not given) (cyclo(GAWVPV); configuration not given here),,inactive,
CC(C#N)C(C)O[C@@H]1O[C@H](CO)[C@@H](O)[C@H](O)[C@H]1O (stereo not given in full),,inactive,
CC1CCC2(C(=O)OC3OC(CO)C(O)C(O)C3O)CCC3(C(=O)O)C(=CCC4C5(C)CCC(OC6OC(C)C(O)C(O)C6O)C(C)(C)C5CCC43C)C2C1C (stereo not given),,inactive,
Cc1ccc2c(c1)C=Cc1cc(C)ccc1C2c1cn(Cc2ccc(C(=O)Nc3nn[nH]n3)o2)c(=O)[nH]c1=S,,inactive,
C[C@@H]1O[C@@H](O[C@H]2[C@H](O[C@H]3CO[C@@H](O[C@H]4CC[C@@]5(C)C(CC[C@]6(C)C5CC[C@]57OC[C@@]8(CC[C@](C)(CO)CC85)[C@H](O)C[C@]76C)C4(C)C)[C@H](O[C@@H]4O[C@H](CO)[C@@H](O)[C@H](O)[C@H]4O)[C@H]3O)O[C@H](CO)[C@@H](O)[C@@H]2O)[C@H](O)[C@H](O)[C@H]1O (stereo not given in full),5.69%,,
C=C1C[C@]23C[C@H]1CC[C@H]2[C@]1(C)CCC[C@@]2(CO)C(=O)O[C@H]([C@H]21)[C@@H]3O,6.36%,,
CC1(C)C(=O)N2c3ccccc3[C@]3(CC(n4cnc5ccccc5c4=O)C(=O)O3)[C@H]2N1O (stereo not given in full),,inactive,
CCC(C)/C=C(C)/C=C/C1=CC2=C(Cl)C(=O)C(C)(OC(C)=O)C(=O)C2=CN1C1CCCCN(C(CCC(N)=O)C(=O)O)C1=O (stereo not given),,inactive,
CC1(C(=O)O)CCCC2(C)C1CCC13CC(CCC21)C1(CO)OC31 (stereo not given),2.68%,,
C=C(C)[C@@H]1CC[C@](C)(O)[C@@H](OC(=O)c2ccccc2)C1,2.9%,,
O=C(c1ccccn1)c1cnn2c(-c3ccncc3)ccnc12,-2.39%,,
C[C@@H]1O[C@@H](OC[C@H]2O[C@@H](OCCc3ccccc3)[C@H](O)[C@@H](O)[C@@H]2O)[C@H](O)[C@H](O)[C@H]1O,,inactive,
O=C(O)c1cc(=O)c2c3nc4ccccc4oc-3cc(=O)c2[nH]1,-4.67%,,
CC1=C(CC(=O)O)c2cc(F)ccc2C1=Cc1ccc(S(C)(=O)=O)cc1,,inactive,
CC(=O)Oc1c(C)cc(OCC(O)CNC(C)C)c(C)c1C (stereo not given),4.82%,,
CC(NCc1ccc(OCc2cccc(F)c2)cc1)C(N)=O (stereo not given),9.7%,,

SMILES,max response,outcome,Potency
CC1=CCC(C(C)(C)O)CC1 (stereo not given),6.57%,,
CCC(=O)O[C@]1(C(=O)CCl)[C@@H](C)C[C@H]2[C@@H]3C[C@H](F)C4=CC(=O)C=C[C@]4(C)[C@@]3(F)[C@@H](O)C[C@@]21C,-4.75% and -10.3%,,
O=C(NC[C@H](O)CN1CCc2ccccc2C1)c1cc(NC2COC2)ncn1,,inactive,
O=C(NN1CCCCC1)c1nn(-c2ccc(Cl)cc2Cl)c(-c2ccc(C#Cc3ccc(C(F)(F)F)cc3)s2)c1CNS(=O)(=O)N1CCCC1,4.58%,,
CC(=O)O[C@H]1[C@H](Oc2ccccc2COC(=O)C2(O)C=CCCC2=O)O[C@H](CO)[C@@H](O)[C@@H]1O (stereo not given in full),6.43%,,
O=C(O)c1n[nH]c2c1C[C@H]1C[C@@H]21,3.14%,,
C=C1C[C@@]23CC[C@@H]4[C@](C)(C(=O)O)CCC[C@@]4(C)C2=CC[C@H]1C3,4.16%,,
C/C=C/C=C/C(CC(=O)O)Nc1ccc(C=O)cc1 (stereo not given),5.57%,,
C[C@H](CCC(=O)O)[C@H]1CC[C@H]2[C@@H]3[C@H](O)C[C@@H]4C[C@H](O)CC[C@]4(C)[C@H]3CC[C@]12C,0.682%,,
CCOc1cc2ncc(C#N)c(Nc3ccc(OCc4ccccn4)c(Cl)c3)c2cc1NC(=O)/C=C/CN(C)C,-14.4%,,
COC1=CC(=O)O[C@@H](CCc2ccccc2)[C@@H]1O,5.84%,,
NS(=O)(=O)NCCNc1nonc1C(=Nc1ccc(F)c(Br)c1)NO,4.58% and 8.99%,,
Cc1ccc(C(=O)Nc2ccc(Oc3cc4cnn(C)c4cc3-c3cn[nH]c3)c(F)c2)c(=O)n1-c1ccc(F)cc1,,,5.17 µM (active)
COC(C(=O)C(O)C(C)O)C1Cc2cc3cc(OC4CC(OC5CC(O)C(O)C(C)O5)C(O)C(C)O4)c(C)c(O)c3c(O)c2C(=O)C1OC1CC(OC2CC(OC3CC(C)(O)C(O)C(C)O3)C(O)C(C)O2)C(O)C(C)O1 (stereo not given),,,1.46 µM (active)
CC(O)CO (stereo not given),-18.9%,,
O=C(C1CC1)N1CC[C@@H](Cc2n[nH]c(=O)n2-c2ccc(-c3ccc4occc4c3)cc2)C1,,inactive,
CC1=CCC2C(C)(CO)CCCC2(CO)C1CO (stereo not given),,inactive,
CCc1cc2c(=O)c(-c3nc4ccccc4s3)coc2c(CN2CCCCC2)c1O,-10.9%,,
C/C=C1\[C@H](O[C@@H]2O[C@H](CO)[C@@H](O)[C@H](O)[C@H]2O)OC=C(C(=O)OC)[C@H]1CC(=O)OC,5.8%,,
